PubChem BioAssay (NCATS)
Several values for one entry are separate records, joined by “and”; a condition that tells them apart may be missing. Equal values may be shown once. Inconclusive results are not listed. Where a call stands in place of a potency, no number is given. A structure can be active in one record and inactive in another. Activity calls are given as the source filed them. The call rests on the fitted dose curve; in most records, active means well fitted curve in the direction sought with a large enough effect; inconclusive means small, poorly fitted or top-dose-only effect, or another doubt; inactive means no such curve, though single readings can be large; an effect the other way counts as inactive or inconclusive.

Tests used:
[1] = P-glycoprotein substrates identified in KB-3-1 adenocarcinoma cell line, qHTS therapeutic library screen (AID 1346986); further: nearly all actives have a fitted effect of over 60% in size;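 further: potency means the concentration at half of the fitted maximal effect; potency is for cytotoxicity meaning loss of cell viability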
In short: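 Resistance attributable to P-gp was assessed by comparing AC50 in KB-8-5-11 with parental KB-3-1 and by tariquidar reversal. Cells were exposed 72 h and viability read by CellTiter-Glo.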

[2] = P-glycoprotein substrates identified in KB-8-5-11 adenocarcinoma cell line, qHTS therapeutic library screen (AID 1346987); further: nearly all actives have a fitted effect of over 65% in size; further: potency means the concentration at half of the fitted maximal effect
In short: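 Steps: plate 500 KB-8-5-11 cells/well in DMEM + 10% FCS (colchicine removed); pin compounds in dose-response; incubate 72 h, 37 degree C, 5% CO2; add CellTiter-Glo, 5 min; read luminescence.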

[3] = NS1 protein of Zika virus - qHTS assay to identify small molecule inhibitors in human HEK 293 cells (AID 1347053); further: nearly all actives have a fitted effect of over 55% in size; further: potency means the concentration at half of the fitted maximal effect
In short: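 HEK 293 cells, seeded 20 h at 37 C, were pretreated with compound 1 h, then infected with ZIKV MR766 (MOI = 0.5) for 24 h. NS1 was read by TR-FRET with two anti-NS1 antibodies, normalized to uninfected and infected wells.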

[4] = qHTS of pediatric cancer cell lines to identify multiple opportunities for drug repurposing: Primary screen for TC32 cells (AID 1347089); further: nearly all actives have a fitted effect of over 60% in size
In short: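 Measured quantity: luminescence from CellTiter-Glo, reflecting metabolically active TC32 cells following 48 h of compound. Curves came straight from multi-point titrations, with 8 or 11 points in primary and 11 in confirmatory screening.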

[5] = qHTS of pediatric cancer cell lines to identify multiple opportunities for drug repurposing: Primary screen for SJ-GBM2 cells (AID 1347091); further: potency means the concentration at half of the fitted maximal effect
In short: (§1)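 Eight- or eleven-point concentration series, 48 h treatment at 37 degrees C in growth media; readout CellTiter-Glo luminescence. Potency and efficacy were taken from the concentration-response curves.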

[6] = qHTS of pediatric cancer cell lines to identify multiple opportunities for drug repurposing: Primary screen for A673 cells (AID 1347092); further: nearly all actives have a fitted effect of over 45% in size; further: potency means the concentration at half of the fitted maximal effect
In short: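 Cells are plated, rested 5 h, dosed by pintool, incubated 48 h, then lysed with CellTiter-Glo and read by luminescence. DMSO is the neutral control; bortezomib at 2.3 uM final is the positive control.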

[7] = qHTS of pediatric cancer cell lines to identify multiple opportunities for drug repurposing: Primary screen for NB-EBc1 cells (AID 1347095); further: potency means the concentration at half of the fitted maximal effect
In short: (§2)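 ATP-based luminescence (CellTiter-Glo) quantifies viability after a 48-hour exposure. Compounds are dosed across 8 or 11 final concentrations; DMSO and 2.3 µM bortezomib serve as controls.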

[8] = qHTS of pediatric cancer cell lines to identify multiple opportunities for drug repurposing: Primary screen for U-2 OS cells (AID 1347096); further: nearly all actives have a fitted effect of over 50% in size; further: potency means the concentration at half of the fitted maximal effect
In short: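 Cells (500-1,000/well) in growth media were settled 5 h at 37 degrees C, then given compounds for 48 h. Viability was read as CellTiter-Glo luminescence. Primary runs used MIPE at 11 points (0.78 nM-46 µM) and NPC at 8 points (0.59 nM-46 µM); follow-ups used 11 points.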

[9] = qHTS of pediatric cancer cell lines to identify multiple opportunities for drug repurposing: Primary screen for SK-N-MC cells (AID 1347093); further: potency means the concentration at half of the fitted maximal effect
In short: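 Metabolically active cells were quantified by ATP-dependent luminescence (CellTiter-Glo, 15 min at room temperature) following 48 h treatment. Cells had been plated at 500-1,000 per well and settled for 5 h beforehand.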

[10] = qHTS of pediatric cancer cell lines to identify multiple opportunities for drug repurposing: Primary screen for DAOY cells (AID 1347090); further: nearly all actives have a fitted effect of over 55% in size; further: potency means the concentration at half of the fitted maximal effect
In short: as §1

[11] = qHTS of pediatric cancer cell lines to identify multiple opportunities for drug repurposing: Primary screen for BT-37 cells (AID 1347094); further: potency means the concentration at half of the fitted maximal effect
In short: as §2

[12] = qHTS of pediatric cancer cell lines to identify multiple opportunities for drug repurposing: Primary screen for SK-N-SH cells (AID 1347098); further: nearly all actives have a fitted effect of over 65% in size; further: potency means the concentration at half of the fitted maximal effect
In short: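 Cells (500-1,000/well) rested 5 h, then received compounds for 48 h; metabolically active cells were measured by CellTiter-Glo luminescence. Final concentrations spanned up to 46 µM (MIPE, 11-point) or 0.59 nM-46 µM (NPC, 8-point) in primary screens, 11-point in follow-ups.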

[13] = qHTS of pediatric cancer cell lines to identify multiple opportunities for drug repurposing: Primary screen for Saos-2 cells (AID 1347097); further: nearly all actives have a fitted effect of over 40% in size; further: potency means the concentration at half of the fitted maximal effect
In short: as §2

Row | SMILES | Potency [1] | Potency [2] | Potency [3] | Potency [4] | Potency [5] | Potency [6] | Potency [7] | Potency [8] | Potency [9] | Potency [10] | Potency [11] | Potency [12] | Potency [13] | outcome [1]
1 | CC(C)CN(C[C@H](O)[C@H](Cc1ccccc1)NC(=O)O[C@H]1CCOC1)S(=O)(=O)c1ccc(N)cc1 | inactive | inactive | inactive | inactive | inactive | 11.8 µM (active) | inactive | inactive |  |  |  |  |  | 
2 | Cc1cc(C(C)Nc2ccccc2)c2nc(N3CCOCC3)cc(=O)n2c1 (centres undefined) | inactive | inactive | inactive | inactive |  | 0.935 µM (active) | inactive | inactive | 0.132 µM (active) |  |  |  |  | 
3 | Cc1cc(NC(=O)Nc2ccc(N(C)C)cc2)c2cc(F)cc(F)c2n1 | inactive | inactive | inactive | inactive |  | inactive |  | inactive | inactive | inactive | inactive | inactive |  | 
4 | CNC(=O)c1ccc2c(C(=Nc3cccc(CN(C)C)c3)c3ccccc3)c(O)[nH]c2c1 | inactive | inactive | inactive | inactive |  | 11.8 µM (active) |  | inactive | 23.5 µM (active) | inactive |  |  |  | 
5 | CNc1nc(Nc2ccc(C(=O)N3CCOCC3)cc2OC)ncc1Cl | inactive | inactive | inactive | inactive |  | inactive | inactive | inactive |  | inactive | inactive |  |  | 
6 | Cc1cc2c(cc1C1(c3ccc(C(=O)O)cn3)CC1)C(C)(C)CCC2(C)C | inactive | inactive | inactive | inactive |  |  |  |  | inactive | inactive | inactive | inactive | inactive | 
7 | CCCCCCCCCCCCCCCC(=O)O[C@H]1[C@@H](O)[C@@H](O)[C@@H]([C@H](NC(=O)[C@@H]2C[C@@H](CCC)CN2C)[C@H](C)Cl)O[C@@H]1SC | inactive | inactive | inactive | inactive | inactive |  | inactive | inactive | 18.7 µM (active) |  | inactive |  | inactive | 
8 | C[C@@H](NC(=O)c1ncnc(N)c1Cl)c1ncc(C(=O)Nc2cc(C(F)(F)F)c(Cl)cn2)s1 | inactive | inactive | inactive | inactive |  |  | 14.8 µM (active) | inactive | 16.6 µM (active) |  |  | 19.2 µM (active) |  | 
9 | COc1cccc(OC)c1-c1cc(C(=O)NC2(C(=O)O)C3CC4CC(C3)CC2C4)nn1-c1ccnc2cc(Cl)ccc12 (centres undefined) | inactive | inactive | inactive | inactive | 26.4 µM (active) | inactive |  | inactive | 18.7 µM (active) | inactive | inactive |  | inactive | 
10 | CC1C(=O)OC2C(O)C34C5CC(C(C)(C)C)C36C(OC(=O)C6O)OC4(C(=O)O5)C12O (centres undefined) | inactive | inactive | inactive | inactive | inactive | 18.7 µM (active) | 14.8 µM (active) | inactive | 29.6 µM (active) | inactive |  |  | inactive | 
11 | COc1ccc(-c2ccc3ncc4c(c3c2)n(-c2ccc(N3CCNCC3)c(C(F)(F)F)c2)c(=O)n4C)cn1 | 0.0231 µM (active) | 8.3 nM (active) and 184 nM (active) and 206 nM (active) | 6.62 µM (active) |  | 0.0132 µM (active) | 0.372 µM (active) | 0.0148 µM (active) | 7.43 µM (active) | 0.0037 µM (active) | 0.59 µM (active) | 0.0306 µM (active) |  | 0.418 µM (active) | 
12 | Cc1ccc(S(=O)(=O)OCC(=O)Nc2ccc(C(=O)O)c(O)c2)cc1 | inactive | inactive | inactive | inactive |  | 14.8 µM (active) | inactive | inactive | 9.35 µM (active) | inactive | inactive |  | inactive | 
13 | Cc1ccc2c(=O)c3cccc(CC(=O)O)c3oc2c1C | inactive | inactive | inactive | inactive | inactive |  |  | inactive | 16.6 µM (active) | 14.8 µM (active) |  | 24.1 µM (active) |  | 
14 | N=C1SC(=Cc2ccc(-c3ccc4c(c3)C(=O)NC4=O)o2)C(=O)N1c1ccc(Br)cc1 | inactive | inactive | inactive | inactive | 2.64 µM (active) | inactive | 3.72 µM (active) | inactive | inactive | inactive |  | inactive | inactive | 
15 | CCOC(=O)N1CCN([N+]([O-])=NOc2cc(ON=[N+]([O-])N3CCN(C(=O)OCC)CC3)c([N+](=O)[O-])cc2[N+](=O)[O-])CC1 | inactive | inactive | inactive | inactive | 14.8 µM (active) | inactive | 5.9 µM (active) | inactive | inactive | inactive | inactive | inactive | inactive | 
16 | COc1nccc(-c2c(-c3ccc(F)cc3)ncn2C2CCC(O)CC2)n1 (centres undefined) | inactive | inactive | inactive |  |  | inactive | inactive | inactive | inactive | inactive |  | inactive |  | 
17 | CCC=CC[C@H]1C(=O)CC[C@@H]1CC(=O)OC | inactive | inactive | inactive | inactive |  | inactive | inactive | inactive | inactive | inactive | inactive | 19.2 µM (active) | inactive | 
18 | OC[C@H]1O[C@@H](Oc2ccc(O)cc2)[C@H](O)[C@@H](O)[C@H]1O | inactive | inactive | inactive | inactive | inactive |  | inactive | inactive | 13.2 µM (active) |  | inactive | inactive | inactive | 
19 | NC(=O)c1ccc(N(C(N)=O)c2c(F)cccc2F)nc1-c1ccc(F)cc1F | inactive | inactive | inactive | inactive |  |  | inactive | inactive |  | 14.8 µM (active) | inactive |  | inactive | 
20 | CN[C@@H](C)[C@H]1[C@H](O)C[C@@]2(C)[C@@H]3CC[C@H]4C(C)(C)[C@@H](NC)CC[C@@]45C[C@@]35CC[C@]12C |  | inactive | inactive | inactive | inactive |  | inactive |  |  | inactive | inactive |  | inactive | inactive [at 9.29 µM]
21 | CNC(=O)c1cc(Oc2ccc(NC(=O)Nc3ccc(Cl)c(C(F)(F)F)c3)c(F)c2)ccn1 | 18.4 µM (active) | inactive and 16.4 µM (active) |  | inactive | 8.33 µM (active) | 18.7 µM (active) | 5.26 µM (active) | 23.5 µM (active) | 2.96 µM (active) | 5.9 µM (active) | 21.7 µM (active) |  | 16.6 µM (active) | 
22 | Cc1ccc(S(=O)(=O)Nc2nc3ccccc3nc2Nc2ccc3nsnc3c2)cc1 | inactive and 20.6 µM (active) | inactive and 2.91 µM (active) | inactive | inactive | 0.0575 µM (active) | 0.0013 µM (active) | 0.645 µM (active) |  | 0.0512 µM (active) | 0.407 µM (active) | 0.0376 µM (active) |  | 0.0457 µM (active) | 
23 | Cc1ccccc1C(=O)c1ccc(Nc2ccc(Br)cc2N)cc1Cl | 14.6 µM (active) | 20.6 µM (active) | 9.35 µM (active) |  | 23.5 µM (active) |  |  |  | 16.6 µM (active) |  |  | inactive | 18.7 µM (active) | 
24 | O=c1[nH]c(=O)n([C@H]2C[C@@H](O)[C@@H](CO)O2)cc1I | inactive | inactive | inactive |  |  |  | inactive | inactive | inactive | inactive | inactive | inactive | inactive | 
25 | CO[C@H]1O[C@@H]2O[C@@]3(C)CC[C@@H]4[C@@H](C)CC[C@@H]([C@H]1C)[C@@]24OO3 | inactive | inactive | inactive | inactive | inactive |  |  | inactive | 5.26 µM (active) | inactive |  | inactive |  | 
26 | CCC[C@@H](NC(=O)[C@@H]1[C@H]2CCC[C@@H]2CN1C(=O)[C@@H](NC(=O)[C@@H](NC(=O)c1cnccn1)C1CCCCC1)C(C)(C)C)C(=O)C(=O)NC1CC1 | inactive | inactive | inactive | inactive | 18.7 µM (active) | inactive | inactive | inactive | 23.5 µM (active) | inactive |  |  |  | 
27 | O=C(O)CCC=CCC[C@@H]1[C@H](N2CCCCC2)[C@@H](O)C[C@@H]1OCc1ccc(-c2ccccc2)cc1 | inactive | inactive | inactive | inactive |  |  | inactive | inactive | 26.4 µM (active) |  | inactive |  | inactive | 
28 | Nc1[nH]nc2nnc(-c3c(-c4ccccc4)nn4ccccc34)cc12 | inactive | inactive | inactive | inactive |  | 1.48 µM (active) | 3.32 µM (active) |  | 0.0332 µM (active) | 2.96 µM (active) | 2.73 µM (active) | 4.29 µM (active) | 9.35 µM (active) | 
29 | Cc1ccccc1C(C(=O)NC1CCCCC1)N(C(=O)CNc1ccc(C#N)cc1)c1cccc(F)c1 (centres undefined) | inactive | inactive | inactive | inactive |  | inactive | 23.5 µM (active) | inactive | inactive | inactive | inactive | inactive | 18.7 µM (active) | 
30 | CC(=O)O[C@]1(C(C)=O)CC[C@H]2[C@@H]3C=C(Cl)C4=CC(=O)[C@@H]5C[C@H]5[C@]4(C)[C@@H]3CC[C@@]21C | inactive | inactive | inactive | inactive | 9.35 µM (active) | 0.469 µM (active) | 16.6 µM (active) | inactive | 7.43 µM (active) | 18.7 µM (active) |  | 12.1 µM (active) |  | 
